Assay results as given in PubChem BioAssay AID1159580 (chemical genetic matrix, 2015).
Screen size: about 5,500 compounds; about 2,000 (36%) were called active. Not shown: some 18% with an inconclusive outcome. Cut-off read from the data, not from the text of the source: active = normalized growth mostly below about 0.91 (no sharp cut-off); inconclusive = no clear call, values can overlap the other calls; inactive = mostly above about 0.92. Some of the results follow.

Experiment: chemical genetic growth profiling, strain panel (AID 1159580);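 note: tested at 20 µM; growth read once vehicle control cultures reached saturation at 30 °C; 1 = growth at the plate median or of vehicle wells; lower values mean less growth of the strain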
Conditions: growth OD

Measured: normalized growth

CC1(C)C2CC(=O)[C@]3(C)C(CC[C@@]4(C)[C@H](c5ccoc5)OC(=O)[C@H]5O[C@]543)[C@@]2(C)C=C[C@@H]1O (some centres not stated)
inactive: S. cerevisiae deletion strains, locus YBR021W, strain FUR4, active compounds read low 0.944 | S. cerevisiae deletion strains, locus YBR229C, strain ROT2, active compounds read low 1.02 | S. cerevisiae deletion strains, locus YCL029C, strain bik1, active compounds read low 1 | S. cerevisiae deletion strains, locus YDL035C, strain GPR1, active compounds read low 1.02 | S. cerevisiae deletion strains, locus YDL074C, strain BRE1, active compounds read low 1.01 | S. cerevisiae deletion strains, locus YDL101C, strain DUN1, active compounds read low 0.994 | S. cerevisiae deletion strains, locus YDL134C, strain PPH21, active compounds read low 0.982 | S. cerevisiae deletion strains, locus YDL185W, strain tfp1, active compounds read low 1.01 | S. cerevisiae deletion strains, locus YDL192W, strain arf1, active compounds read low 1.01 | S. cerevisiae deletion strains, locus YDR101C, strain arx1, active compounds read low 0.993 | S. cerevisiae deletion strains, locus YDR150W, strain NUM1, active compounds read low 1.01 | S. cerevisiae deletion strains, locus YDR162C, strain NBP2, active compounds read low 1.01 | S. cerevisiae deletion strains, locus YDR318W, strain mcm21, active compounds read low 0.99 | S. cerevisiae deletion strains, locus YDR388W, active compounds read low 1.01 | S. cerevisiae deletion strains, locus YDR502C, strain sam2, active compounds read low 0.967 | S. cerevisiae deletion strains, locus YEL061C, strain CIN8, active compounds read low 1.01 | S. cerevisiae deletion strains, locus YER110C, active compounds read low 0.986 | S. cerevisiae deletion strains, locus YER155C, strain BEM2, active compounds read low 1.01 | S. cerevisiae deletion strains, locus YER167W, strain BCK2, active compounds read low 1.02 | S. cerevisiae deletion strains, locus YGL078C, strain dbp3, active compounds read low 0.981 | S. cerevisiae deletion strains, locus YGL086W, strain mad1, active compounds read low 0.989 | S. cerevisiae deletion strains, locus YGL248W, strain PDE1, active compounds read low 0.998 | S. cerevisiae deletion strains, locus YGR135W, strain pre9, active compounds read low 0.931 | S. cerevisiae deletion strains, locus YGR252W, strain gcn5, active compounds read low 0.844 | S. cerevisiae deletion strains, locus YHR030C, strain SLT2, active compounds read low 1.02 | S. cerevisiae deletion strains, locus YHR079C, strain IRE1 (second series), active compounds read low 0.99 | S. cerevisiae deletion strains, locus YHR094C, strain hxt1, active compounds read low 0.999 | S. cerevisiae deletion strains, locus YHR129C, strain ARP1, active compounds read low 1.01 | S. cerevisiae deletion strains, locus YHR200W, strain rpn10, active compounds read low 0.975 | S. cerevisiae deletion strains, locus YIL066C, strain RNR3, active compounds read low 1.04 | S. cerevisiae deletion strains, locus YIL073C, strain SPO22, active compounds read low 1.02 | S. cerevisiae deletion strains, locus YIL125W, strain kgd1, active compounds read low 0.995 | S. cerevisiae deletion strains, locus YIR030C, strain dcg1, active compounds read low 0.996 | S. cerevisiae deletion strains, locus YJL095W, strain BCK1, active compounds read low 1 | S. cerevisiae deletion strains, locus YJL134W, strain LCB3, active compounds read low 1.01 | S. cerevisiae deletion strains, locus YJL168C, strain set2, active compounds read low 0.993 | S. cerevisiae deletion strains, locus YJL187C, strain SWE1 (second series), active compounds read low 0.981 | S. cerevisiae deletion strains, locus YJR043C, strain POL32, active compounds read low 1.03 | S. cerevisiae deletion strains, locus YKL009W, strain mrt4, active compounds read low 0.988 | S. cerevisiae deletion strains, locus YKL068W, active compounds read low 1.01 | S. cerevisiae deletion strains, locus YKL085W, strain MDH1 (second series), active compounds read low 1.01 | S. cerevisiae deletion strains, locus YKL085W, strain MDH1, active compounds read low 1.01 | S. cerevisiae deletion strains, locus YKR001C, strain vps1, active compounds read low 1 | S. cerevisiae deletion strains, locus YLR039C, strain RIC1, active compounds read low 1.18 | S. cerevisiae deletion strains, locus YLR058C, strain SHM2, active compounds read low 0.996 | S. cerevisiae deletion strains, locus YLR102C, strain apc9, active compounds read low 1 | S. cerevisiae deletion strains, locus YLR262C, strain YPT6, active compounds read low 1.16 | S. cerevisiae deletion strains, locus YLR268W, strain sec22, active compounds read low 1 | S. cerevisiae deletion strains, locus YLR330W, strain CHS5, active compounds read low 1 | S. cerevisiae deletion strains, locus YLR371W, strain rom2, active compounds read low 1.01 | S. cerevisiae deletion strains, locus YLR418C, strain cdc73, active compounds read low 0.936 | S. cerevisiae deletion strains, locus YML016C, strain PPZ1, active compounds read low 1.03 | S. cerevisiae deletion strains, locus YML032C, strain rad52, active compounds read low 0.998 | S. cerevisiae deletion strains, locus YML124C, strain tub3, active compounds read low 0.995 | S. cerevisiae deletion strains, locus YMR078C, strain ctf18, active compounds read low 0.998 | S. cerevisiae deletion strains, locus YMR223W, strain ubp8, active compounds read low 0.97 | S. cerevisiae deletion strains, locus YMR263W, strain SAP30, active compounds read low 0.986 | S. cerevisiae deletion strains, locus YMR307W, strain GAS1, active compounds read low 1.1 | S. cerevisiae deletion strains, locus YNL067W, strain RPL9B, active compounds read low 0.97 | S. cerevisiae deletion strains, locus YNL128W, strain TEP1, active compounds read low 1.02 | S. cerevisiae deletion strains, locus YNL233W, strain BNI4, active compounds read low 0.975 | S. cerevisiae deletion strains, locus YNL250W, strain rad50, active compounds read low 0.986 | S. cerevisiae deletion strains, locus YNL271C, strain bni1, active compounds read low 1 | S. cerevisiae deletion strains, locus YNL298W, strain CLA4, active compounds read low 1.01 | S. cerevisiae deletion strains, locus YNL307C, strain MCK1, active compounds read low 1 | S. cerevisiae deletion strains, locus YNL322C, strain KRE1, active compounds read low 1.01 | S. cerevisiae deletion strains, locus YNR052C, strain pop2, active compounds read low 0.967 | S. cerevisiae deletion strains, locus YOL012C, strain htz1 1.21 | S. cerevisiae deletion strains, locus YOL147C, strain pex11, active compounds read low 0.993 | S. cerevisiae deletion strains, locus YOR061W, strain CKA2, active compounds read low 1.02 | S. cerevisiae deletion strains, locus YOR069W, strain VPS5, active compounds read low 1 | S. cerevisiae deletion strains, locus YOR136W, strain idh2, active compounds read low 0.985 | S. cerevisiae deletion strains, locus YOR144C, strain elg1, active compounds read low 1 | S. cerevisiae deletion strains, locus YOR184W, strain ser1, active compounds read low 0.993 | S. cerevisiae deletion strains, locus YOR316C, strain cot1, active compounds read low 1.01 | S. cerevisiae deletion strains, locus YPL241C, strain CIN2, active compounds read low 1.01 | S. cerevisiae deletion strains, locus YPR119W, strain clb2, active compounds read low 0.997 | S. cerevisiae deletion strains, locus YPR141C, strain kar3, active compounds read low 1.01 | S. cerevisiae deletion strains, locus YPR163C, strain tif3, active compounds read low 0.987 | S. cerevisiae deletion strains, locus YPR167C, strain met16, active compounds read low 0.985 | S. cerevisiae deletion strains, strain wtn01, active compounds read low 0.998 | S. cerevisiae strains, strain wild type, active compounds read low 1.01
